Measurements taken from PubChem BioAssay AID1159580 (chemical genetic matrix, 2015).
Hit rate of the full screen: of about 5,500 compounds, about 2,000 (36%) were called active. Roughly 18% stayed inconclusive and do not appear here. Rule as the data show it: active = normalized growth mostly below about 0.91 (no sharp cut-off); inconclusive = no clear call, values can overlap the other calls; inactive = mostly above about 0.92. This is one part of the list.

Experiment: chemical genetic growth profiling, strain panel (AID 1159580);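 also: tested at 20 µM; growth read once vehicle control cultures reached saturation at 30 °C; 1 = growth at the plate median or of vehicle wells; lower values mean less growth of the strain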
Conditions: growth OD

Measured: normalized growth

CC(=O)O[C@H]1CC[C@]2(C)C3CC[C@@]4(C)C(CC5O[C@@]6(CCC(C)CO6)[C@@H](C)C54)C3CC[C@@H]2C1 (stereo partly specified)
inactive: S. cerevisiae deletion strains, locus YJR066W, strain TOR1, hits give low values 0.946 | S. cerevisiae deletion strains, locus YJR075W, strain HOC1, hits give low values 0.982 | S. cerevisiae deletion strains, locus YKL009W, strain mrt4, hits give low values 1.04 | S. cerevisiae deletion strains, locus YKL068W, hits give low values 1 | S. cerevisiae deletion strains, locus YKL160W, strain elf1, hits give low values 1.01 | S. cerevisiae deletion strains, locus YKL190W, strain CNB1, hits give low values 1 | S. cerevisiae deletion strains, locus YKR001C, strain vps1, hits give low values 0.998 | S. cerevisiae deletion strains, locus YKR026C, strain gcn3, hits give low values 1.02 | S. cerevisiae deletion strains, locus YKR091W, strain srl3, hits give low values 1.02 | S. cerevisiae deletion strains, locus YLL001W, strain dnm1, hits give low values 1.01 | S. cerevisiae deletion strains, locus YLL026W, hits give low values 1.02 | S. cerevisiae deletion strains, locus YLL041C, strain sdh2, hits give low values 1.02 | S. cerevisiae deletion strains, locus YLR027C, strain aat2, hits give low values 1 | S. cerevisiae deletion strains, locus YLR039C, strain RIC1, hits give low values 0.992 | S. cerevisiae deletion strains, locus YLR058C, strain SHM2, hits give low values 0.993 | S. cerevisiae deletion strains, locus YLR102C, strain apc9, hits give low values 0.991 | S. cerevisiae deletion strains, locus YLR113W, strain HOG1, hits give low values 0.963 | S. cerevisiae deletion strains, locus YLR221C, strain rsa3, hits give low values 1.03 | S. cerevisiae deletion strains, locus YLR258W, strain gsy2, hits give low values 1.01 | S. cerevisiae deletion strains, locus YLR262C, strain YPT6 (second series), hits give low values 1.01 | S. cerevisiae deletion strains, locus YLR268W, strain sec22, hits give low values 0.998 | S. cerevisiae deletion strains, locus YLR320W, strain mms22, hits give low values 1.03 | S. cerevisiae deletion strains, locus YLR330W, strain CHS5, hits give low values 0.984 | S. cerevisiae deletion strains, locus YLR342W, strain FKS1 (second series), hits give low values 1.01 | S. cerevisiae deletion strains, locus YLR342W, strain FKS1, hits give low values 1.03 | S. cerevisiae deletion strains, locus YLR357W, strain rsc2, hits give low values 1.01 | S. cerevisiae deletion strains, locus YLR370C, strain arc18, hits give low values 1.02 | S. cerevisiae deletion strains, locus YLR371W, strain rom2, hits give low values 0.99 | S. cerevisiae deletion strains, locus YLR384C, strain iki3, hits give low values 0.99 | S. cerevisiae deletion strains, locus YLR418C, strain cdc73, hits give low values 0.947 | S. cerevisiae deletion strains, locus YML016C, strain PPZ1, hits give low values 0.992 | S. cerevisiae deletion strains, locus YML032C, strain rad52, hits give low values 0.977 | S. cerevisiae deletion strains, locus YML120C, strain ndi1, hits give low values 1.03 | S. cerevisiae deletion strains, locus YML124C, strain tub3, hits give low values 0.979 | S. cerevisiae deletion strains, locus YMR058W, strain fet3, hits give low values 1.01 | S. cerevisiae deletion strains, locus YMR078C, strain ctf18, hits give low values 1 | S. cerevisiae deletion strains, locus YMR125W, strain sto1, hits give low values 1.03 | S. cerevisiae deletion strains, locus YMR129W, hits give low values 1 | S. cerevisiae deletion strains, locus YMR205C, strain PFK2, hits give low values 0.999 | S. cerevisiae deletion strains, locus YMR223W, strain ubp8, hits give low values 0.984 | S. cerevisiae deletion strains, locus YMR231W, strain pep5, hits give low values 1.01 | S. cerevisiae deletion strains, locus YMR263W, strain SAP30, hits give low values 0.996 | S. cerevisiae deletion strains, locus YMR307W, strain GAS1, hits give low values 1.12 | S. cerevisiae deletion strains, locus YNL067W, strain RPL9B, hits give low values 0.98 | S. cerevisiae deletion strains, locus YNL071W, strain lat1, hits give low values 1 | S. cerevisiae deletion strains, locus YNL128W, strain TEP1, hits give low values 0.998 | S. cerevisiae deletion strains, locus YNL153C, strain GIM3, hits give low values 0.984 | S. cerevisiae deletion strains, locus YNL183C, strain NPR1, hits give low values 0.964 | S. cerevisiae deletion strains, locus YNL209W, strain ssb2, hits give low values 1 | S. cerevisiae deletion strains, locus YNL233W, strain BNI4, hits give low values 1.02 | S. cerevisiae deletion strains, locus YNL248C, strain rpa49, hits give low values 1.02 | S. cerevisiae deletion strains, locus YNL250W, strain rad50, hits give low values 0.975 | S. cerevisiae deletion strains, locus YNL271C, strain bni1, hits give low values 0.989 | S. cerevisiae deletion strains, locus YNL298W, strain CLA4, hits give low values 1 | S. cerevisiae deletion strains, locus YNL307C, strain MCK1, hits give low values 0.996 | S. cerevisiae deletion strains, locus YNL322C, strain KRE1 (second series), hits give low values 1.03 | S. cerevisiae deletion strains, locus YNR049C, strain mso1, hits give low values 0.995 | S. cerevisiae deletion strains, locus YNR052C, strain pop2, hits give low values 0.983 | S. cerevisiae deletion strains, locus YOL012C, strain htz1 0.761 | S. cerevisiae deletion strains, locus YOL147C, strain pex11, hits give low values 0.986 | S. cerevisiae deletion strains, locus YOR001W, strain rrp6, hits give low values 1.01 | S. cerevisiae deletion strains, locus YOR061W, strain CKA2, hits give low values 0.999 | S. cerevisiae deletion strains, locus YOR069W, strain VPS5, hits give low values 0.983 | S. cerevisiae deletion strains, locus YOR070C, strain gyp1, hits give low values 1.02 | S. cerevisiae deletion strains, locus YOR080W, strain dia2, hits give low values 1.01 | S. cerevisiae deletion strains, locus YOR083W, strain WHI5, hits give low values 1.04 | S. cerevisiae deletion strains, locus YOR106W, strain vam3, hits give low values 1.02 | S. cerevisiae deletion strains, locus YOR136W, strain idh2, hits give low values 0.993 | S. cerevisiae deletion strains, locus YOR144C, strain elg1, hits give low values 0.994 | S. cerevisiae deletion strains, locus YOR184W, strain ser1, hits give low values 1.03 | S. cerevisiae deletion strains, locus YOR231W, strain MKK1, hits give low values 0.988 | S. cerevisiae deletion strains, locus YOR265W, strain rbl2, hits give low values 1.02 | S. cerevisiae deletion strains, locus YOR270C, strain vph1, hits give low values 1 | S. cerevisiae deletion strains, locus YOR290C, strain snf2, hits give low values 1.03 | S. cerevisiae deletion strains, locus YOR316C, strain cot1, hits give low values 0.989 | S. cerevisiae deletion strains, locus YPL051W, strain arl3, hits give low values 1.02 | S. cerevisiae deletion strains, locus YPL078C, strain atp4, hits give low values 1.04 | S. cerevisiae deletion strains, locus YPL106C, strain sse1, hits give low values 0.978 | S. cerevisiae deletion strains, locus YPL240C, strain hsp82, hits give low values 1 | S. cerevisiae deletion strains, locus YPL256C, strain CLN2, hits give low values 0.957 | S. cerevisiae deletion strains, locus YPR119W, strain clb2, hits give low values 0.984 | S. cerevisiae deletion strains, locus YPR141C, strain kar3, hits give low values 0.98 | S. cerevisiae deletion strains, locus YPR163C, strain tif3, hits give low values 0.986 | S. cerevisiae deletion strains, locus YPR167C, strain met16, hits give low values 1 | S. cerevisiae deletion strains, strain wtn01, hits give low values 1.01 | S. cerevisiae strains, strain wild type, hits give low values 1.01
